High-throughput results deposited in PubChem by National Center for Advancing Translational Sciences (NCATS).
KB-V1 cytotox: qHTS assay for MDR1-selective chemotherapeutics: Primary screen using the drug-selected MDR subline cells KB-V1; KB-V1 MDR cells viability, CellTiter-Glo, 72 h; AID 1347076, 2019; Potency, µM (highest dose often 46.1 µM), hits mostly cytotoxic; 400,000 tested, 3.4% active; note: % is set by controls: 0 for no effect and ±100 for the full control effect; nearly all actives have a fitted effect of over 60% in size
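Following 72 h at 37 degrees C with compound, KB-V1 cell viability was read by CellTiter-Glo luminescence, medium being phenol-red-free DMEM plus 10% FBS; concentration-response parameters came from normalized, curve-fitted qHTS data.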
TGFb inhibitor: qHTS for Inhibitors of TGF-b; 410,000 tested, 1.2% active; HepG2 CAGA-GFP TGF-b/SMAD3 reporter, GFP fluorescence, 18 h; TGF-beta stimulated, 500 pg/mL final; Potency, µM (titrated, usually from 46.1 µM), without a hit: at the top dose activity, negative = inhibition, usual class: inhibitors; note: % is set by controls: 0 for no effect and ±100 for the full control effect; nearly all actives have a fitted effect of over 65% in size
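Using HEPG2 CAGA-GFP reporter cells at 1000 cells/well, we pinned test compounds, stimulated with recombinant TGF-beta (500 pg/mL final) and measured total well GFP after 18 h.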
KB-3-1 cytotox: qHTS assay for MDR1-selective chemotherapeutics: Primary screen using the parental adenocarcinoma cell KB-3-1. KB-3-1 viability, CellTiter-Glo ATP luminescence, 72 h. Potency, µM (top dose mostly 46.1 µM), usual class: cytotoxic. 400,000 tested, 1.4% active; note: % is set by controls: 0 for no effect and ±100 for the full control effect; nearly all actives have a fitted effect of over 60% in size
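Screening of KB-3-1 cells (DMEM, 10% FBS, phenol-red free) ran from lowest to highest compound concentration; after 72 h at 37 °C viability was read luminescently and curves fitted.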
HepG2 viability: qHTS for Inhibitors of TGF-b: Cytotox Counterscreen; HepG2 CAGA-GFP viability, ATP luminescence, 18 h; Potency, µM (titrated, usually from 46.1 µM), inactives show top-dose activity change, negative = cytotoxicity, actives largely listed as cytotoxic; 410,000 tested, 0.76% active
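CellTiter-Glo luminescence gave cytotoxicity after 18 hours at 37 degrees C. The cells were HepG2 CAGA-GFP in 1% FBS DMEM, stimulated with 500 pg/mL TGF-beta after compound addition. %Activity was normalised to no-cell wells (complete cell-killing) and DMSO (no toxicity), and curves were fitted and classified.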
ATXN2 expr inh: Primary qHTS for Inhibitors of ATXN expression | HEK-293 ATXN2-luciferase reporter, luminescence, 24 h | Potency, µM (top dose mostly 57 µM), inactives show at the highest dose activity change, negative = inhibition, usual class: inhibitors | 360,000 tested, 0.72% active | AID 1745845, 2022; note: % is set by controls: 0 for no effect and ±100 for the full control effect; nearly all actives have a fitted effect of over 55% in size
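qHTS (up to 57 uM final) was run with 24 h compound exposure of reporter cells at 37 °C. Each well was multiplexed: SteadyGlo luminescence measured ATXN2-luciferase expression after a fluorogenic Gly-Phe-AFC viability readout (25 uM final).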
ATXN viability: Viability Counterscreen for Primary qHTS for Inhibitors of ATXN expression; S2 cells (HEK-293 line with an ATXN2-luciferase reporter) viability, CellTiter-Fluor protease fluorescence, 24 h; Potency, µM (titrated, usually from 56.7 µM), actives largely listed as cytotoxic; 400,000 tested, 0.49% active; note: nearly all actives have a fitted effect of over 40% in size
* marks the source's active call; other numbers are inactive results. An excerpt weighted towards active compounds, which were near 5.9% of everything screened. Calls come from the whole dose curve; as a rule, active = well fitted curve in the direction sought with a large enough effect; inconclusive = small, poorly fitted or top-dose-only effect, or another doubt; inactive = no such curve, though single readings can be large; an effect the other way counts as inactive or inconclusive. Potency is the fitted concentration of half-maximal effect.

For O=C(O)c1sc2cc(C(F)(F)F)cnc2c1-c1ccccc1 the results were KB-V1 cytotox inactive, TGFb inhibitor -3%, KB-3-1 cytotox inactive, HepG2 viability -27%, ATXN2 expr inh -3% and ATXN viability inactive.
`CC(=O)Nc1ccc(C)cc1` gave KB-V1 cytotox inactive, TGFb inhibitor -9%, KB-3-1 cytotox inactive, HepG2 viability -1%, ATXN2 expr inh -2% and ATXN viability inactive.
Screening COC(CNC(=O)c1cccnc1)OC returned KB-V1 cytotox inactive, TGFb inhibitor -2%, KB-3-1 cytotox inactive, HepG2 viability -1% and ATXN viability inactive.
For O=C1CC(c2nc3ccccc3n2CCCOc2ccccc2)CN1c1ccc(F)cc1 (centres undefined) the results were KB-V1 cytotox inactive, TGFb inhibitor -27%, KB-3-1 cytotox inconclusive, HepG2 viability -21%, ATXN2 expr inh -29% and ATXN viability 25µM*.
COc1ccc(C(=O)CC(=O)Nc2ccc([N+](=O)[O-])cc2)cc1 was read as KB-V1 cytotox inactive, TGFb inhibitor inconclusive, KB-3-1 cytotox inactive, HepG2 viability -48%, ATXN2 expr inh inconclusive and ATXN viability inconclusive.
Screening CCCOc1cccc(C(=O)Nc2cccc(NC(=O)c3ccc(Cl)cc3Cl)c2)c1 returned KB-V1 cytotox inactive, TGFb inhibitor inconclusive, KB-3-1 cytotox inactive, HepG2 viability -43%, ATXN2 expr inh 9% and ATXN viability inactive.
COc1cc(C)nc(NCc2ccccc2)n1 was read as KB-V1 cytotox inactive, TGFb inhibitor 1%, KB-3-1 cytotox inactive, HepG2 viability -28%, ATXN2 expr inh inconclusive and ATXN viability inactive.
For CC(C)NCC(=O)NC12CC3CC(CC(C3)C1)C2 the results were KB-V1 cytotox 21µM*, TGFb inhibitor -8%, KB-3-1 cytotox inactive, HepG2 viability -6%, ATXN2 expr inh 3% and ATXN viability inactive.
COc1ccc(/C=C(/NC(=O)c2ccccc2)c2nc3ccc(Cl)cc3[nH]2)cc1OC was read as KB-V1 cytotox 12µM*, TGFb inhibitor 0%, KB-3-1 cytotox inconclusive, HepG2 viability 2%, ATXN2 expr inh -32% and ATXN viability inconclusive.
Screening COc1cc(OC)c(OC)cc1/C=C/c1nc2cc3ccccc3cc2c(=O)n1-c1ccccc1Br returned KB-V1 cytotox inactive, TGFb inhibitor 14%, KB-3-1 cytotox inactive and HepG2 viability 5%.
For CCc1ccccc1NC(=O)CN(C)C(=O)CSc1nnc(Nc2ccc(C)cc2)s1 the results were KB-V1 cytotox 15µM*, TGFb inhibitor 0%, KB-3-1 cytotox inactive, HepG2 viability -11%, ATXN2 expr inh -2% and ATXN viability inactive.
For COc1ccc(CCNC(=O)c2cc(-c3ccccc3)nc3ccccc23)cc1OC the results were KB-V1 cytotox 23µM*, TGFb inhibitor -1%, KB-3-1 cytotox inactive, HepG2 viability -23%, ATXN2 expr inh -23% and ATXN viability inconclusive.
`COc1ccc([C@H]2CC(=O)C=C(c3cc(Br)ccc3OC)C2)cc1` gave KB-V1 cytotox inconclusive, TGFb inhibitor inconclusive, KB-3-1 cytotox inconclusive, HepG2 viability -11%, ATXN2 expr inh inconclusive and ATXN viability inactive.
Screening COC(=O)c1cc2oc3ccccc3c2n1Cc1ccc(Cl)cc1 returned HepG2 viability -2%.
For CCCCCCCCNCCS(=O)(=O)NCc1ccccc1 the results were KB-V1 cytotox inactive, TGFb inhibitor inconclusive, KB-3-1 cytotox inconclusive, HepG2 viability 16µM* and ATXN2 expr inh inconclusive.
For Cc1c(Cl)cccc1Nc1nc(NCCO)c2ccccc2n1 the results were KB-V1 cytotox inactive, TGFb inhibitor 11µM*, KB-3-1 cytotox inconclusive, HepG2 viability -19%, ATXN2 expr inh -12% and ATXN viability inactive.
Screening Cc1nc2c(C(=O)NCc3ccc4c(c3)OCO4)cnn2c(C)c1Cc1ccc(F)cc1Cl returned KB-V1 cytotox inactive, TGFb inhibitor 0%, KB-3-1 cytotox inconclusive, HepG2 viability -6%, ATXN2 expr inh -23% and ATXN viability inconclusive.
Screening c1ccc(-c2nnnn2-c2ccccc2)cc1 returned KB-V1 cytotox inactive, TGFb inhibitor 8%, KB-3-1 cytotox inactive, HepG2 viability -20%, ATXN2 expr inh -20% and ATXN viability inactive.
Cc1ccc(-n2ncc(C(=O)N3CCCCC3)c2C2CCN(C(=O)OC(C)(C)C)CC2)c(C)c1 was read as KB-V1 cytotox inactive, TGFb inhibitor -2%, KB-3-1 cytotox inactive, HepG2 viability 2%, ATXN2 expr inh -8% and ATXN viability inconclusive.
O=C1CC2(CCCC2)CC(=O)N1 was read as ATXN2 expr inh 8% and ATXN viability inactive.
For CCn1c(=O)n(-c2ccc3c(c2)OCO3)c2nc(-c3cc(OC)ccc3OC)nc(C(N)=O)c21 the results were KB-V1 cytotox inactive, TGFb inhibitor -30%, KB-3-1 cytotox inactive, HepG2 viability -12%, ATXN2 expr inh -1% and ATXN viability inactive.
For COc1ccccc1CNc1nc(NCc2ccc(NC(C)=O)cc2)c2sccc2n1 the results were KB-V1 cytotox inactive, TGFb inhibitor 18µM*, KB-3-1 cytotox inconclusive, HepG2 viability -78%, ATXN2 expr inh inconclusive and ATXN viability inactive.
`Cc1ccc(NC(=O)N2CCC3(CC2)Oc2ccccc2C(=O)N3Cc2ccc(F)cc2)cc1` gave KB-V1 cytotox inactive, TGFb inhibitor -26%, KB-3-1 cytotox inactive and HepG2 viability -26%.
